Results taken from PubChem BioAssay AID1159580 (chemical genetic matrix, 2015).
Screen size: about 5,500 compounds; about 2,000 (36%) were called active. Inconclusive results (about 18%) are left out. Rule as the data show it: active = normalized growth mostly below about 0.91 (no sharp cut-off); inconclusive = no clear call, values can overlap the other calls; inactive = mostly above about 0.92. The list shows a part of the results.

Assay: chemical genetic growth profiling, strain panel (AID 1159580);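 also: tested at 20 µM; growth read once vehicle control cultures reached saturation at 30 °C; 1 = growth at the plate median or of vehicle wells; lower values mean less growth of the strain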
Conditions: growth OD

Measured: normalized growth

NC(Cn1ccc(=O)c(O)c1)C(=O)O (configuration not stated)
inactive: S. cerevisiae deletion strains, locus YJR075W, strain HOC1, stronger effect = lower value 1.01 | S. cerevisiae deletion strains, locus YKL009W, strain mrt4, stronger effect = lower value 1.01 | S. cerevisiae deletion strains, locus YKL068W, stronger effect = lower value 0.993 | S. cerevisiae deletion strains, locus YKL085W, strain MDH1 (second series), stronger effect = lower value 0.993 | S. cerevisiae deletion strains, locus YKL085W, strain MDH1, stronger effect = lower value 0.993 | S. cerevisiae deletion strains, locus YKL160W, strain elf1, stronger effect = lower value 1.04 | S. cerevisiae deletion strains, locus YKL190W, strain CNB1, stronger effect = lower value 1.01 | S. cerevisiae deletion strains, locus YKR001C, strain vps1, stronger effect = lower value 0.991 | S. cerevisiae deletion strains, locus YKR026C, strain gcn3, stronger effect = lower value 1.03 | S. cerevisiae deletion strains, locus YKR091W, strain srl3, stronger effect = lower value 1.01 | S. cerevisiae deletion strains, locus YLL001W, strain dnm1, stronger effect = lower value 0.981 | S. cerevisiae deletion strains, locus YLL026W, stronger effect = lower value 1.01 | S. cerevisiae deletion strains, locus YLL041C, strain sdh2, stronger effect = lower value 1.01 | S. cerevisiae deletion strains, locus YLR027C, strain aat2, stronger effect = lower value 1.01 | S. cerevisiae deletion strains, locus YLR039C, strain RIC1, stronger effect = lower value 1.04 | S. cerevisiae deletion strains, locus YLR058C, strain SHM2, stronger effect = lower value 1.01 | S. cerevisiae deletion strains, locus YLR102C, strain apc9, stronger effect = lower value 0.988 | S. cerevisiae deletion strains, locus YLR113W, strain HOG1, stronger effect = lower value 1.03 | S. cerevisiae deletion strains, locus YLR221C, strain rsa3, stronger effect = lower value 1 | S. cerevisiae deletion strains, locus YLR258W, strain gsy2, stronger effect = lower value 1.03 | S. cerevisiae deletion strains, locus YLR262C, strain YPT6 (second series), stronger effect = lower value 0.977 | S. cerevisiae deletion strains, locus YLR262C, strain YPT6, stronger effect = lower value 1.03 | S. cerevisiae deletion strains, locus YLR268W, strain sec22, stronger effect = lower value 0.962 | S. cerevisiae deletion strains, locus YLR320W, strain mms22, stronger effect = lower value 0.981 | S. cerevisiae deletion strains, locus YLR330W, strain CHS5, stronger effect = lower value 1.01 | S. cerevisiae deletion strains, locus YLR342W, strain FKS1 (second series), stronger effect = lower value 1.06 | S. cerevisiae deletion strains, locus YLR342W, strain FKS1, stronger effect = lower value 1.03 | S. cerevisiae deletion strains, locus YLR357W, strain rsc2, stronger effect = lower value 0.986 | S. cerevisiae deletion strains, locus YLR370C, strain arc18, stronger effect = lower value 1.03 | S. cerevisiae deletion strains, locus YLR371W, strain rom2, stronger effect = lower value 0.995 | S. cerevisiae deletion strains, locus YLR384C, strain iki3, stronger effect = lower value 1.03 | S. cerevisiae deletion strains, locus YLR418C, strain cdc73, stronger effect = lower value 0.994 | S. cerevisiae deletion strains, locus YML016C, strain PPZ1, stronger effect = lower value 1.02 | S. cerevisiae deletion strains, locus YML032C, strain rad52, stronger effect = lower value 0.965 | S. cerevisiae deletion strains, locus YML120C, strain ndi1, stronger effect = lower value 1.01 | S. cerevisiae deletion strains, locus YML124C, strain tub3, stronger effect = lower value 0.995 | S. cerevisiae deletion strains, locus YMR058W, strain fet3, stronger effect = lower value 1.01 | S. cerevisiae deletion strains, locus YMR078C, strain ctf18, stronger effect = lower value 0.982 | S. cerevisiae deletion strains, locus YMR125W, strain sto1, stronger effect = lower value 1.04 | S. cerevisiae deletion strains, locus YMR129W, stronger effect = lower value 1.01 | S. cerevisiae deletion strains, locus YMR205C, strain PFK2, stronger effect = lower value 1.01 | S. cerevisiae deletion strains, locus YMR223W, strain ubp8, stronger effect = lower value 1.01 | S. cerevisiae deletion strains, locus YMR231W, strain pep5, stronger effect = lower value 1.02 | S. cerevisiae deletion strains, locus YMR263W, strain SAP30, stronger effect = lower value 1.01 | S. cerevisiae deletion strains, locus YMR307W, strain GAS1, stronger effect = lower value 1.02 | S. cerevisiae deletion strains, locus YNL067W, strain RPL9B, stronger effect = lower value 1.01 | S. cerevisiae deletion strains, locus YNL071W, strain lat1, stronger effect = lower value 1.02 | S. cerevisiae deletion strains, locus YNL128W, strain TEP1, stronger effect = lower value 1.01 | S. cerevisiae deletion strains, locus YNL153C, strain GIM3, stronger effect = lower value 1.01 | S. cerevisiae deletion strains, locus YNL183C, strain NPR1, stronger effect = lower value 0.974 | S. cerevisiae deletion strains, locus YNL209W, strain ssb2, stronger effect = lower value 1.03 | S. cerevisiae deletion strains, locus YNL233W, strain BNI4, stronger effect = lower value 1.02 | S. cerevisiae deletion strains, locus YNL248C, strain rpa49, stronger effect = lower value 1.04 | S. cerevisiae deletion strains, locus YNL250W, strain rad50, stronger effect = lower value 0.978 | S. cerevisiae deletion strains, locus YNL271C, strain bni1, stronger effect = lower value 0.984 | S. cerevisiae deletion strains, locus YNL298W, strain CLA4, stronger effect = lower value 0.987 | S. cerevisiae deletion strains, locus YNL307C, strain MCK1, stronger effect = lower value 0.997 | S. cerevisiae deletion strains, locus YNL322C, strain KRE1 (second series), stronger effect = lower value 1.02 | S. cerevisiae deletion strains, locus YNL322C, strain KRE1, stronger effect = lower value 1.01 | S. cerevisiae deletion strains, locus YNR049C, strain mso1, stronger effect = lower value 1.02 | S. cerevisiae deletion strains, locus YNR052C, strain pop2, stronger effect = lower value 0.992 | S. cerevisiae deletion strains, locus YOL006C, strain TOP1, stronger effect = lower value 1.01 | S. cerevisiae deletion strains, locus YOL012C, strain htz1 0.622 | S. cerevisiae deletion strains, locus YOL147C, strain pex11, stronger effect = lower value 0.985 | S. cerevisiae deletion strains, locus YOR001W, strain rrp6, stronger effect = lower value 0.969 | S. cerevisiae deletion strains, locus YOR061W, strain CKA2, stronger effect = lower value 1.03 | S. cerevisiae deletion strains, locus YOR069W, strain VPS5, stronger effect = lower value 1.01 | S. cerevisiae deletion strains, locus YOR070C, strain gyp1, stronger effect = lower value 1.03 | S. cerevisiae deletion strains, locus YOR080W, strain dia2, stronger effect = lower value 1.01 | S. cerevisiae deletion strains, locus YOR083W, strain WHI5, stronger effect = lower value 0.982 | S. cerevisiae deletion strains, locus YOR106W, strain vam3, stronger effect = lower value 1.02 | S. cerevisiae deletion strains, locus YOR136W, strain idh2, stronger effect = lower value 0.996 | S. cerevisiae deletion strains, locus YOR144C, strain elg1, stronger effect = lower value 0.985 | S. cerevisiae deletion strains, locus YOR184W, strain ser1, stronger effect = lower value 0.99 | S. cerevisiae deletion strains, locus YOR231W, strain MKK1, stronger effect = lower value 1.02 | S. cerevisiae deletion strains, locus YOR265W, strain rbl2, stronger effect = lower value 1.02 | S. cerevisiae deletion strains, locus YOR270C, strain vph1, stronger effect = lower value 1.07 | S. cerevisiae deletion strains, locus YOR290C, strain snf2, stronger effect = lower value 1.04 | S. cerevisiae deletion strains, locus YOR316C, strain cot1, stronger effect = lower value 0.988 | S. cerevisiae deletion strains, locus YPL051W, strain arl3, stronger effect = lower value 1.03 | S. cerevisiae deletion strains, locus YPL055C, strain LGE1, stronger effect = lower value 1.05 | S. cerevisiae deletion strains, locus YPL078C, strain atp4, stronger effect = lower value 1.05 | S. cerevisiae deletion strains, locus YPL106C, strain sse1, stronger effect = lower value 1.02 | S. cerevisiae deletion strains, locus YPL240C, strain hsp82, stronger effect = lower value 1.01 | S. cerevisiae deletion strains, locus YPL241C, strain CIN2, stronger effect = lower value 1.01 | S. cerevisiae deletion strains, locus YPL256C, strain CLN2, stronger effect = lower value 1.03 | S. cerevisiae deletion strains, locus YPR119W, strain clb2, stronger effect = lower value 0.988 | S. cerevisiae deletion strains, locus YPR141C, strain kar3, stronger effect = lower value 0.993 | S. cerevisiae deletion strains, locus YPR163C, strain tif3, stronger effect = lower value 0.987 | S. cerevisiae deletion strains, locus YPR167C, strain met16, stronger effect = lower value 0.99 | S. cerevisiae deletion strains, strain wtn01, stronger effect = lower value 0.991 | S. cerevisiae strains, strain wild type, stronger effect = lower value 1.03
